Assay [1] can be described thus: qHTS assay to identify small molecule agonists of the estrogen receptor alpha (ER-alpha) signaling pathway in the presence of an antagonist - cell viability counter screen (AID 1259386).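 Note: cells exposed to compounds for 22 h at 37 °C before the viability read; nearly all actives have a fitted effect of over 30% in size.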 Note: potency is the fitted concentration of half-maximal effect. A digest of the protocol: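 Steps: 5-day stripped-FBS culture; seed and incubate 24hr; add ICI-182,780 (10.0nM final); pin 15-point compound titration; incubate 22hr at 37C; add CellTiter-Fluor at 21hr; read fluorescence.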
A general note: In qHTS, concentration-response curves come from the screen itself.

Assay [2] concerns the target Progesterone receptor (Homo sapiens) (UniProt P06401). In words: qHTS assay to identify small molecule agonists of the progesterone receptor (PR) signaling pathway (AID 1346784; calls by dose curve; note: nearly all actives have a fitted effect of over 30% in size). In outline:
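Cells (PR-UAS-bla HEK 293T, GripTite) were plated in assay medium containing 2% charcoal-stripped FBS and incubated 6 hr. Test compounds in DMSO were added for 16 hr at 37C. FRET substrate was then loaded for 2 hr at room temperature before fluorescence reading.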

For assay [3] the target is unchanged. In words: qHTS assay to identify small molecule antagonists of the progesterone receptor (PR) signaling pathway (AID 1346795; active = well fitted inhibition curve with a large enough effect in the signal ratio in the repeat runs, not every such curve was filed as active; the % refers to the signal ratio; note: potency is the fitted concentration of half-maximal effect). A digest of the protocol: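 Antagonist mode: compounds tested against 1 nM (final) promegestone stimulation in HEK293T cells expressing PR-UAS-bla reporter, 16 hr at 37C, 5% CO2; beta-lactamase activity detected via B/G FRET substrate after 2 hr at room temperature.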

The nature of assay [4]: qHTS assay to identify small molecule antagonists of the progesterone receptor (PR) signaling pathway - cell viability counter screen (AID 1346798). Note: series mostly up to about 92 µM; nearly all actives have a fitted effect of over 50% in size. In outline:
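Counter screen for cytotoxicity: viability of PR-UAS-bla HEK293T cells was measured with CellTiter-Glo luminescence following 16 hr compound exposure in the presence of R5020.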

A short description of assay [5]: qHTS assay to identify small molecule agonists of the progesterone receptor (PR) signaling pathway - cell viability counter screen (AID 1346799; calls by dose curve; note: nearly all actives have a fitted effect of over 45% in size). A digest of the protocol: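 Cells (PR-UAS-bla HEK293T) are plated at 3,000/well in 2% charcoal-stripped FBS medium, rested 6 hr, dosed and incubated 16 hr at 37C. CellTiter-Glo is then added and luminescence measured after 30 min at room temperature.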

Assay [6] in a line: qHTS assay to identify small molecule antagonists of the TGF-beta/Smad signaling pathway - cell viability counter screen (AID 1346824). Note: nearly all actives have a fitted effect of over 50% in size. In outline: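 Cytotoxicity counter-screen run in the same wells as the beta-lactamase Smad reporter read: CellTiter-Glo luminescence after 30 min at room temperature. HEK 293T SBE-bla cells had 5 hr compound exposure at 37 C with TGF-beta1 (0.25 ng/mL stock).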

A short description of assay [7]: qHTS assay to identify small molecule agonists of the TGF-beta/Smad signaling pathway (AID 1346859; active = well fitted activation curve with a large enough effect in the signal ratio in the repeat runs, not every such curve was filed as active; the % refers to the signal ratio; note: series mostly up to about 77 µM). A digest of the protocol: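 Reporter line: HEK 293T with stably integrated SBE-controlled beta-lactamase. Compound exposure lasts 5 hr at 37 C and 5% CO2; substrate loading follows for 2 hr at room temperature, with emission read at 460 and 530 nm.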
Assay [8] deals with Thyrotropin-releasing hormone receptor (Homo sapiens) (UniProt P34981). In words: qHTS assay to identify small molecule antagonists of the thyrotropin-releasing hormone receptor (TRHR) signaling pathway (AID 1346877; active = well fitted inhibition curve with a large enough effect in the repeat runs, not every such curve was filed as active; note: series mostly up to about 51 µM). A digest of the protocol:
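Human TRHR in HEK293 cells; inhibition of the intracellular calcium rise triggered by 1 nM TRH was followed by fluorescence over 3 min. Compounds were run at 15 concentrations, three replicates each.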

The nature of assay [9]: qHTS assay to identify small molecule agonists of the TGF-beta/Smad signaling pathway - cell viability counter screen (AID 1346829). Note: top concentration of the series differs between compounds; nearly all actives have a fitted effect of over 45% in size. In outline: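 In parallel with the Smad reporter read, viability of HEK 293T cells stably carrying SBE-bla is quantified by ATP luminescence following 5 hr compound treatment.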

This note sets out measurements from PubChem BioAssay (Tox21).

Results filed as inconclusive are left out. A structure can be active in one record and inactive in another. The source made the active and inactive calls. Unless noted, calls come from the whole dose curve; as a rule, active = well fitted curve in the direction sought with a large enough effect in the repeat runs; inconclusive = weak or mixed curves; inactive = no such curve, though single readings can be large; an effect the other way counts as inactive or inconclusive.

Sequence of Progesterone receptor (Homo sapiens) (P06401 whole entry, looked up): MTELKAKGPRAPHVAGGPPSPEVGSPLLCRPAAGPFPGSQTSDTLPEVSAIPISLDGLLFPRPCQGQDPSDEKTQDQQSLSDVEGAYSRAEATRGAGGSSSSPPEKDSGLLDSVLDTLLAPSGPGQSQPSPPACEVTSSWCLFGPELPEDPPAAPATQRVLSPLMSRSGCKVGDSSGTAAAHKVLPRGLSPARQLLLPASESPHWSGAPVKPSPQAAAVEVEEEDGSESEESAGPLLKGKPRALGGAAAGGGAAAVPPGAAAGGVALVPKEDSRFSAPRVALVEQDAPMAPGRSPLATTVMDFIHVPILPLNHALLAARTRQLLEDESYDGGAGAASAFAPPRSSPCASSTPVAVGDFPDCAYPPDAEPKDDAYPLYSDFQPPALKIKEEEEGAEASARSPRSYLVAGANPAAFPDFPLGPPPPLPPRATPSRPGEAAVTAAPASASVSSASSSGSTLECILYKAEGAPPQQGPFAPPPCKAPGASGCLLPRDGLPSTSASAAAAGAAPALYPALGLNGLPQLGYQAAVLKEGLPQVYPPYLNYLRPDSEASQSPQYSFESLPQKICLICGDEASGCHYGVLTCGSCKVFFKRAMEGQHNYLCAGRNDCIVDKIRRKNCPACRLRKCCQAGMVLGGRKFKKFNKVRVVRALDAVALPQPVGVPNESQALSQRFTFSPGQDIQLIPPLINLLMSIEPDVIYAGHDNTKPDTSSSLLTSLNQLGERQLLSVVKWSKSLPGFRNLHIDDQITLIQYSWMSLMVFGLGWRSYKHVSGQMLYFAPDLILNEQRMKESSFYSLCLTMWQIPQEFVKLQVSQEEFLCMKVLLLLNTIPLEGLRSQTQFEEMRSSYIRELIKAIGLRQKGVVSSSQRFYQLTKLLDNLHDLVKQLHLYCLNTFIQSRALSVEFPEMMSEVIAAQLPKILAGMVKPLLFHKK
Sequence of Thyrotropin-releasing hormone receptor (Homo sapiens) (P34981 whole entry, looked up): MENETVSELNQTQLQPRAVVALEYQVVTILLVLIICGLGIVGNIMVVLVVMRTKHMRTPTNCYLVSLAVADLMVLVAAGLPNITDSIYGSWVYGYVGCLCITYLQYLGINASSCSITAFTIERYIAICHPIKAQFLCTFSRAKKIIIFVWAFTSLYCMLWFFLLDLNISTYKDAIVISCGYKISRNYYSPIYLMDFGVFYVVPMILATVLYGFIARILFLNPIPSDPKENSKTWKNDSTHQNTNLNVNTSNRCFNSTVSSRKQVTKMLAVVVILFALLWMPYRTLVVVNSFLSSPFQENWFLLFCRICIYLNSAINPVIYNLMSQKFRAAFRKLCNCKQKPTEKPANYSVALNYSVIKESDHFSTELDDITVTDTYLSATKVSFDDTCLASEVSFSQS

For the molecule `O=C1CC(=O)NC(=O)N1`, the Potency entry in assay [1], in assay [2], in [3], in [4], in [5] and in [8] was “inactive” each time. The molecule was called inactive in [6] and in assay [7].

Regarding `CC[C@@H](CO)NC(=O)[C@@H]1C=C2c3cccc4c3c(cn4C)C[C@H]2N(C)C1`, the Potency result in assay [1], in assay [2], in assay [3], in assay [4], in assay [5] and in [9] was “inactive” in each case. The Potency entry in assay [8] is “inactive”. For the same molecule, the molecule was classed as inactive in assay [6] and in assay [7].

Turning to `CCCC(C)C1(CC)C(=O)N=C(S)NC1=O` (stereo not drawn), the Potency entry in [2], in assay [4], in [5], in [9] and in assay [8] was “inactive” throughout. For the same molecule, the call in assay [6] and in assay [7] was inactive.

For `OCC(Cl)CCl` (stereo not drawn), the Potency result in assay [1], in [2], in assay [4], in assay [5] and in assay [8] was “inactive” in each case. Besides, the result in assay [6] and in [7] was inactive.

As to `C=C(Cl)CSC(=S)N(CC)CC`, the Potency result in [1], in [2], in assay [4], in assay [5] and in [9] was “inactive” each time. For the same molecule, the molecule was called inactive in assay [6].

Regarding `COc1cc(CC(C)N)cc(OC)c1OC` (stereo not drawn), the Potency result in assay [1], in assay [2], in assay [3], in assay [5] and in assay [8] was “inactive” in each case. For the same molecule, the molecule was classed as inactive in assay [6] and in assay [7].

For the molecule `O=C(O)C(Cl)Br` (stereo not drawn), the Potency entry in assay [1], in assay [2], in assay [3], in [4], in assay [5] and in [9] was “inactive” throughout. Moreover, the Potency result in [8] is “inactive”. Further, the result in [6] and in assay [7] was inactive.

As for `C[C@H](CN1CCOCC1)C(C(=O)N1CCCC1)(c1ccccc1)c1ccccc1`, the Potency result in [1], in [2], in assay [4], in [5], in [9] and in [8] was “inactive” each time. Further, the molecule was called inactive in assay [6] and in assay [7].

As for `O=C/C=C/c1ccco1`, the Potency entry in assay [2], in assay [4], in [5], in assay [9] and in assay [8] was “inactive” each time. For the same molecule, the result in assay [6] was inactive.

As to `CCNc1nc(Cl)nc(NC(C)(C)C)n1`, the Potency result in assay [1], in assay [2], in assay [4], in assay [5], in assay [9] and in [8] was “inactive” in each case. The molecule was called inactive in [6] and in assay [7].

As for `CN1COCN(Cc2cnc(Cl)s2)/C1=N\[N+](=O)[O-]`, the Potency result in assay [1], in [2], in [3], in assay [4], in assay [5] and in [9] was “inactive” in each case. The Potency result in assay [8] is “inactive”. Besides, in assay [7], the call was inactive.

Consider `CCCCCCCCSC(=O)Oc1cc(Cl)nnc1-c1ccccc1`, for which the Potency result in assay [1], in [2], in assay [4], in assay [5], in assay [9] and in [8] was “inactive” in each case. For the same molecule, the outcome in assay [6] and in assay [7] was inactive.

Turning to `CC(C)(C1CCC(O)CC1)C1CCC(O)CC1` (stereo not drawn), the Potency entry in assay [1], in [2], in assay [5] and in assay [9] was “inactive” throughout. Moreover, the Potency in assay [3] is 27.3 µM (active). Further, the molecule was called inactive in assay [6] and in assay [7].

As for `CCN(CC)C1CCCCC1`, the Potency result in assay [1], in assay [2], in assay [3], in assay [4] and in assay [8] was “inactive” each time. Further, the outcome in assay [6] and in [7] was inactive.

On to `Cn1c(N)nc2c3cccnc3ccc21`, for which the Potency result in [2], in assay [3], in [4], in assay [5], in assay [9] and in assay [8] was “inactive” in each case. The result in assay [6] and in [7] was inactive.

Take `O=C(Cl)/C=C/C(=O)Cl`: the Potency result in assay [1], in assay [4] and in [9] was “inactive” throughout. Also, the outcome in [6] and in assay [7] was inactive.

As for `COc1ccc(CN2CCNCC2)c(OC)c1OC`, the Potency entry in assay [1], in [2], in assay [3], in [4] and in assay [8] was “inactive” throughout. Also, the result in assay [6] and in assay [7] was inactive.

With `BrCC1CO1` (stereo not drawn), the Potency result in assay [2], in assay [3], in assay [4], in assay [9] and in assay [8] was “inactive” throughout. Moreover, the result in assay [6] and in assay [7] was inactive.

Turning to `O=[N+]([O-])CCO`, the Potency entry in assay [2], in [3], in [4], in assay [5], in assay [9] and in assay [8] was “inactive” in each case. The molecule was called inactive in assay [6].

As to `O=C(NC(O)C(Cl)(Cl)Cl)NC(O)C(Cl)(Cl)Cl` (stereo not drawn), the Potency entry in [1], in [2], in assay [3], in [4], in assay [5] and in assay [9] was “inactive” in each case. For the same molecule, the Potency result in [8] is “inactive”. Further, the molecule was called inactive in assay [6] and in assay [7].

For `N#CN`, the Potency entry in [1], in assay [2], in assay [4], in [5], in assay [9] and in assay [8] was “inactive” each time.

As for `C[C@H]1CCCC(=O)CCC/C=C/c2cc(O)cc(O)c2C(=O)O1`, the Potency in assay [1] is 46.8 µM (active) and inactive; in assay [3], 5.02 µM (active). The outcome in assay [6] and in assay [7] was inactive. Besides, the Potency entry in assay [9] and in [8] was “inactive” each time.

For `CC(C)C(C)(N)C#N` (stereo not drawn), the Potency result in assay [1], in assay [2], in assay [4], in [5], in assay [9] and in assay [8] was “inactive” throughout. Also, the molecule was called inactive in assay [6] and in [7].

For `N[C@@H](Cc1ccc(Oc2cc(I)c(O)c(I)c2)c(I)c1)C(=O)O`, the Potency result in [2], in assay [4], in [9] and in assay [8] was “inactive” each time. Moreover, the result in assay [6] was inactive.
